From the supplement of paper PMC10338343
± gives the standard deviation.

system: MILI (PIWIL2) piRISC loaded with piRNA #1 (26 nt); assay: pre-steady-state target cleavage rate (min^-1); guide: piRNA #1 5'p-UGAGGUAGUAGGUUGUAUAGUAUCCA; MIWI and MILI are mouse PIWI proteins and EfPiwi is from a freshwater sponge; tags in brackets are library labels; higher = faster piRNA-guided slicing of the target; conditions: auxiliary factor: 500 nM mouse GTSF1
Outline: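 A transcribed, DNA-blocked target RNA library […] was incubated at 33 °C for 0–8 or 0–960 min with 1 nM active affinity-purified piRISC carrying one synthetic guide, in HEPES–potassium acetate buffer with or without 500 nM GTSF1 partner protein. Uncleaved targets were then sequenced and normalised to depth and to weakly complementary targets. Data from three trials were pooled, with k3 capped at 0.0001 min^-1, and a burst-and-steady-state fit yielded the pre-steady-state cleavage rate.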
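Note: 1 nM active piRISC with 0.1 nM target library at 33 °C single turnover.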

Sequence | pre-steady-state target cleavage rate
GGAGACGAUAGUAUACAACCUACUUCCUCA | 0.0731 ± 0.015
GGAGAGGAAACUAAACAACCUACUACCUCA | 0.229 ± 0.03
GGAGACCUAACUAUUCAAGCUACUACCUCA | 0.217 ± 0.027
GGAGACCUUACUAUACAUCCUACUAGCUCA | 0.2 ± 0.024
GGAGACCUAUCUAUACAACCAAGUACCUCA | 0.00317 ± 0.0031
GGAGUGGAUACAAUACAACCUACUUCCUCA | 0.00975 ± 0.0031
GGAGACCAUACAAUACAACGUACUACCUCA | 0.0186 ± 0.0044
GGAGUGGAUACUAUAGUUCCUACUACCUCA | 0.169 ± 0.0095
GGAGUGGAUACUAUACAACCUCCUACCUCA | 0.0339 ± 0.0035
GGAGACGAUACUAUACAACUACUACCUCA | 0.0571 ± 0.0061
GGAGUGCAUACUAUAGAACCUACUACCUCA | 0.177 ± 0.013
GGAGACCUUACUAUUGAACCUACUACCUCA | 0.137 ± 0.013
GGAGACCUAUCUAUACAACCUACAAGCUCA | 0.0435 ± 0.012
GGAGACCUAUGAUUACAAGCUUCUACCUCA | 0.00347 ± 0.0023
GGAGACCUAUCUAUACUACCUACUAGCUCA | 0.0698 ± 0.014
GGAGACCUUAGUAUACAACCUACUUCCUCA | 0.0515 ± 0.014
GGAGACGAUACUAUACAACCUACUACCUUA | 0.228 ± 0.027
GGAGACCAUUCUAUACAAGCUACUACCUCA | 0.254 ± 0.018
GGAGACCUAUCUAUACAACGUACUACCUCA | 0.0127 ± 0.0028
GGAGACCAUACUAUAGAACCUACUACCACA | 0.0789 ± 0.021

Sequence | pre-steady-state target cleavage rate
GGAGACCUUACAUAACAACCUACUACCUCA | 0.013 ± 0.0048
GGAGACCUAACUAUUCAACCUACUACCUCA | 0.138 ± 0.022
GGAGACCUAUGAUAUGUACCUACUACCUGA | < 0.0001
GGAGACCUAUGAAUACAACCUACUAUCCUCA | 0.00841 ± 0.0026
GGAGACCUAUGAUUACAAGCUACUACGUCA | 0.00819 ± 0.0037
GGAGACCUAUGAUAUGAAACCUACUACCUCA | 0.00314 ± 0.0026
GGAGACCUAUGUAUAGCAACCUACUACCUCA | 0.0101 ± 0.003
GGAGACCUAUGAUAUCAACCUACACCUCA | < 0.0001
GGAGACCUAUGAUAUGUUCCUAGUACCUGA | < 0.0001
GGAGACCUAACUAUACAAGGUACUACCUCA | 0.0664 ± 0.012
GGAGACCUAUGAUAUGUUGGUAUACCUCA | < 0.0001
GGAGACCUAUGAUUACGACCUACUACCUCA | 0.00341 ± 0.003
GGAGACCUAUGAUUACAACCUACAACCUCA | 0.00538 ± 0.0023
GGAGACCUAUGAAUACAACCUACUAGCUCA | 0.00444 ± 0.0022
GGAGACCUAUGAUUUCAUCCUACUACCUCA | 0.0038 ± 0.0025
GGAGACCUAUGAAUACAACCUACUACCAUCA | 0.00646 ± 0.0026
GGAGAGGUUAGUAUACAACCUACUACCUCA | 0.0314 ± 0.0096
GGAGACCUUACAAUACUACCUACUACCUCA | 0.114 ± 0.013
GGAGACCUAUGAUAUGAACCUGCUACCUCA | < 0.0001
GGAGACCAUACUAUACUACCUACUAGCUCA | 0.0939 ± 0.017
